For some of these results: Measured potencies and affinities stand elsewhere.
Assays:
Design in all cases: scale not given: direction of the effect not stated beside the values
[1] = biological target: Protein translocase subunit SecA (Escherichia coli (strain K12)) (UniProt P10408); experiment: Assay to Identify E. coli SecA ATPase Inhibitors; assay type: functional; details: 30 µM
[2] = biological target: T1, Ubiquitin-activating enzyme e1, putative (Leishmania donovani (strain BPK282A1)) (UniProt E9BSI1); experiment: Leishmania donovani Ubiquitin Activating Enzyme (LdE1); assay type: functional; details: 30 µM
T1 sequence (whole entry): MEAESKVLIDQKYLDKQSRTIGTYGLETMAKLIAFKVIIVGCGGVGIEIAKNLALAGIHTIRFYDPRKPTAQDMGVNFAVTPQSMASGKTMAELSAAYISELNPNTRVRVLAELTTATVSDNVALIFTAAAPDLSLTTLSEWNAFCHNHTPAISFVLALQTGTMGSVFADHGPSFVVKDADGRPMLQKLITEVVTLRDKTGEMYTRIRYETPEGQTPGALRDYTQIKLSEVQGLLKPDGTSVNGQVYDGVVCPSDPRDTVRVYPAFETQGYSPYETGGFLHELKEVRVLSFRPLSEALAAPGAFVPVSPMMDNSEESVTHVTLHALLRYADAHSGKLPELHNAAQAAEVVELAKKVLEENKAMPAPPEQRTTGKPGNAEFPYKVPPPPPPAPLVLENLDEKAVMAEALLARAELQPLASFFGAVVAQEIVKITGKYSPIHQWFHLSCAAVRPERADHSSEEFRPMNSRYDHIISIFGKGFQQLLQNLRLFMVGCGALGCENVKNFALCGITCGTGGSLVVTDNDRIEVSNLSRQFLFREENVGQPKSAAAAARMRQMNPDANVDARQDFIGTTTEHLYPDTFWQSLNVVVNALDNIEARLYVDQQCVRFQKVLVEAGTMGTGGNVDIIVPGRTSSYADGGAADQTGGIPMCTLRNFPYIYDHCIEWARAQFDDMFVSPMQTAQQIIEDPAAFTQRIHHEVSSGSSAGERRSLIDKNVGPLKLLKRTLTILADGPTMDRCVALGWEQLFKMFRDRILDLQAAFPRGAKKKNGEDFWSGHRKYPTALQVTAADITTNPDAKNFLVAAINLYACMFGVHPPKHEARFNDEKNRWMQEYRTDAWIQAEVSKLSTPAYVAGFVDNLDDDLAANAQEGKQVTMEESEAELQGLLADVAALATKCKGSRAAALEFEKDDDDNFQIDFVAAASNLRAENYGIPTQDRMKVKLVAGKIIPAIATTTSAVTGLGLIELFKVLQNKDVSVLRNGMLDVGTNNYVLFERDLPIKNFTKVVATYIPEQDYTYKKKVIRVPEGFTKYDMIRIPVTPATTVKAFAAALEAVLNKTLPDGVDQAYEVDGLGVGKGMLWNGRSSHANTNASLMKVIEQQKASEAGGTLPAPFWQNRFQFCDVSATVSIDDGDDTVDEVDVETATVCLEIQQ

[3] = biological target: AMP-activated protein kinase, AMPK (Homo sapiens) (UniProt P54646+O43741+P54619+Q9UGJ0+Q9Y478+Q13131+Q9UGI9); experiment: AMP-dependent Kinase enzyme assay. An in vitro enzyme assay that detects ADP turnover that is directly proportional to AMPK activity. This uses naive AMPK that is activated during the assay with MK-8722; assay type: functional; details: 30 µM
[4] = biological target: Sialic acid-binding Ig-like lectin 9 (Homo sapiens) (UniProt Q9Y336); experiment: Hs-Siglec9 ALPHAscreen SOP 20170721; details: 10 µM
Trypanosoma cruzi = experiment: Trypanosoma cruzi phosphomannomutase and mannose-1-phosphate guanylyltransferase assay; assay type: functional; details: 10 µM
[5] = biological target: T2, Arginase-2, mitochondrial (Homo sapiens) (UniProt P78540); experiment: in vitro enzyme assay to detect the production of urea directly proportional to the activity of Arginase II; assay type: functional; details: 33.3 µM; further: in the data most compounds retested in dose-response had high values
T2 sequence (whole entry): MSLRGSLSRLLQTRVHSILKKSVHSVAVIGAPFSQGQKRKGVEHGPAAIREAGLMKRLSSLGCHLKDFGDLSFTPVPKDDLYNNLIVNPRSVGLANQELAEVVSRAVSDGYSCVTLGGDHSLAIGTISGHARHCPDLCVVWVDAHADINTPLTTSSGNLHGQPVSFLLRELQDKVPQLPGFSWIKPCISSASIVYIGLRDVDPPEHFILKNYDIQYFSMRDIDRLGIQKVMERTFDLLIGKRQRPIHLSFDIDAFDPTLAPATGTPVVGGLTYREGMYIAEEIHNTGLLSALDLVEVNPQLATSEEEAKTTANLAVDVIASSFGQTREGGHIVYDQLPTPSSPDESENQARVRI

[6] = biological target: T3, Proteasome subunit beta (Trypanosoma cruzi) (UniProt O96673); experiment: Trypanosoma cruzi proteasome chymotrypsin-like activity (TcProtChymo) assay.; further: in the data most compounds retested in dose-response had high values; assay type: functional; details: 9.37 µM
T3 sequence (whole entry): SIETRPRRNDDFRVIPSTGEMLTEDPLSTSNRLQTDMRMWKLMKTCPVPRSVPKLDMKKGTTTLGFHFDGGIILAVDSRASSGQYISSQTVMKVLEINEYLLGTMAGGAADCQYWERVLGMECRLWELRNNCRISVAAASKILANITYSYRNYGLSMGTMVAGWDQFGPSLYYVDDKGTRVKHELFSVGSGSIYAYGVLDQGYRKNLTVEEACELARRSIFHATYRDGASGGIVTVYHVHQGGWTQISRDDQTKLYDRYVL

Homo sapiens = organism: Homo sapiens; experiment: To identify inhibition of the IFN signalling (Jak-Stat) pathway via expression of an eGFP reporter gene under the control of an IFN-stimulated response element (ISRE) containing MxA promoter.; assay type: functional; details: 30 µM
[7] = biological target: T4, Tyrosyl-tRNA synthetase, putative (Trypanosoma cruzi (strain CL Brener)) (UniProt Q4DSP6); experiment: Trypanosoma cruzi tyrosyl tRNA synthetase (TcYRS) _High Tyrosine SOP; assay type: functional; details: 30 µM; further: in the data most compounds retested in dose-response had high values
T4 sequence (whole entry): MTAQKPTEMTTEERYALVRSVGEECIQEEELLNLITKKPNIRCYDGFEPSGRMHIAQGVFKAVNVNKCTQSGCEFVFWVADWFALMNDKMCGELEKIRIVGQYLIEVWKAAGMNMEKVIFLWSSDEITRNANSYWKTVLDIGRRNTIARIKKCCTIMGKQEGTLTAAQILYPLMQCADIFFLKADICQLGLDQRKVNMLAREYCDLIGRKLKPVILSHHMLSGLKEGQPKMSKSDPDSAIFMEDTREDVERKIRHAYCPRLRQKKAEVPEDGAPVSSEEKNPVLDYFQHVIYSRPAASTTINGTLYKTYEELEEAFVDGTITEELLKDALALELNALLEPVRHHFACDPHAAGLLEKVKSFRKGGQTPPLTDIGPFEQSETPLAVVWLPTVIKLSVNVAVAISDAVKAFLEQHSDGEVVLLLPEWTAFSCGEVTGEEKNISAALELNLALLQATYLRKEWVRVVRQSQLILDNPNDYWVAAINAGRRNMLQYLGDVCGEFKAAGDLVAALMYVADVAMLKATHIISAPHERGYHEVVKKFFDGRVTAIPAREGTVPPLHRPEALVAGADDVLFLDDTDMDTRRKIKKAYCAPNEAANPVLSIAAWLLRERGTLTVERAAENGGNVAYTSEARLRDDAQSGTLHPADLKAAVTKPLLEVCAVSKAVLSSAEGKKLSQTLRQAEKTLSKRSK

[8] = biological target: T4, Tyrosyl-tRNA synthetase, putative (Trypanosoma cruzi (strain CL Brener)); experiment: Trypanosoma cruzi tyrosyl tRNA synthetase (TcYRS) SOP; assay type: functional; details: 30 µM
[9] = biological target: Chromo domain-containing protein 1 (Saccharomyces cerevisiae (strain ATCC 204508 / S288c) (Baker's yeast)) (UniProt P32657); experiment: ScCHD-1 Enzyme Inhibition Assay; assay type: functional; details: 30 µM; further: in the data most compounds retested in dose-response had high values
Sequence of Chromo domain-containing protein 1 (Saccharomyces cerevisiae (strain ATCC 204508 / S288c) (Baker's yeast)) (P32657 whole entry, the tested form may be a part): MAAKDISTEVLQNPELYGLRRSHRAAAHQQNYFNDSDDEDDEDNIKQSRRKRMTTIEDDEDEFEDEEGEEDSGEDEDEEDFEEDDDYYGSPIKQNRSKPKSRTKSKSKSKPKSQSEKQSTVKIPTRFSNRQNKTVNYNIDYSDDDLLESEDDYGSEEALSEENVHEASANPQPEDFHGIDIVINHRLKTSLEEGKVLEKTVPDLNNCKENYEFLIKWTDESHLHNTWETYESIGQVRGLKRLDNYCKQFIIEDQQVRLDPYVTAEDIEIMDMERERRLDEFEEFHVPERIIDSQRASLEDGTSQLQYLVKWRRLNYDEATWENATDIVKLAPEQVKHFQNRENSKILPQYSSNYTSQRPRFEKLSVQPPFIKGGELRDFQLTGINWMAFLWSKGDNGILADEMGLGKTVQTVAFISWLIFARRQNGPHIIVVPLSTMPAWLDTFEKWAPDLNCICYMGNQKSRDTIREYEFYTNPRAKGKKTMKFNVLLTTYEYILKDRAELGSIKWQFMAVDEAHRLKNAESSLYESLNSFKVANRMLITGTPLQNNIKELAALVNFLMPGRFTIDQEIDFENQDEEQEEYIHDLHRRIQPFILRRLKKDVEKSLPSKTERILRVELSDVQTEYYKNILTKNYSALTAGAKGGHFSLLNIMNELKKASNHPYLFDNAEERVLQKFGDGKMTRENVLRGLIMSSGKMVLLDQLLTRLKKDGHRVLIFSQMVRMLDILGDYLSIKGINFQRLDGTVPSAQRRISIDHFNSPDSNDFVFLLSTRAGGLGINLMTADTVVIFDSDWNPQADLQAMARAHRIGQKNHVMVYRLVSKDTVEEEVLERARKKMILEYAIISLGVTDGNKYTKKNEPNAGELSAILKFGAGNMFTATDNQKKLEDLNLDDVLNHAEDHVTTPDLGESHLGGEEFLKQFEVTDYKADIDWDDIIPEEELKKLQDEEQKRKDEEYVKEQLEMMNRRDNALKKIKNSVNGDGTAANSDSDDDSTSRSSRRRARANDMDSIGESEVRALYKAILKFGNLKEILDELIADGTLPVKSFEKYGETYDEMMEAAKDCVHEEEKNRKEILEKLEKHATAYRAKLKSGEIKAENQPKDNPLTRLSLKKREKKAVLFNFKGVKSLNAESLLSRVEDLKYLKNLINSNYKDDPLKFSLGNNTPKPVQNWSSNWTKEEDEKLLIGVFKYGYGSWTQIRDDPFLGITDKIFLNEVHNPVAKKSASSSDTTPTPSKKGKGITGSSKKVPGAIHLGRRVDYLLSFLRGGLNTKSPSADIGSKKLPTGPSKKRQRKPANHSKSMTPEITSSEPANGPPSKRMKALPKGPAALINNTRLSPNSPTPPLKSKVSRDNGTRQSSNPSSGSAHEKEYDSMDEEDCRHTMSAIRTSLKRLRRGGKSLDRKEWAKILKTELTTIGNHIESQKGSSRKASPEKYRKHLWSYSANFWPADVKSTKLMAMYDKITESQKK

Sequence of Sialic acid-binding Ig-like lectin 9 (Homo sapiens) (Q9Y336 whole entry): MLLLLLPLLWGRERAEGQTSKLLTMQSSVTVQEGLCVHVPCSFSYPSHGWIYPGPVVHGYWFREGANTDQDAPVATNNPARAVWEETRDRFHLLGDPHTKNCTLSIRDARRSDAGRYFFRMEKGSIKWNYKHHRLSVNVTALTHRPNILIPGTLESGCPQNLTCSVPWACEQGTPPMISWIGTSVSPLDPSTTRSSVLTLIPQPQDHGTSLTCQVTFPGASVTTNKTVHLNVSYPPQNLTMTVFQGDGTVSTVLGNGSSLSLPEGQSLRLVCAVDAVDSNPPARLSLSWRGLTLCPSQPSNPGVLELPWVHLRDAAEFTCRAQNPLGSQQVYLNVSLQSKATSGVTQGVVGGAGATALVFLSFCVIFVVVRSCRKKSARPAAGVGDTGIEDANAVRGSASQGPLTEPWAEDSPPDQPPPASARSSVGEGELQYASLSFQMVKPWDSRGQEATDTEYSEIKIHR
Sequence of Protein translocase subunit SecA (Escherichia coli (strain K12)) (P10408 whole entry): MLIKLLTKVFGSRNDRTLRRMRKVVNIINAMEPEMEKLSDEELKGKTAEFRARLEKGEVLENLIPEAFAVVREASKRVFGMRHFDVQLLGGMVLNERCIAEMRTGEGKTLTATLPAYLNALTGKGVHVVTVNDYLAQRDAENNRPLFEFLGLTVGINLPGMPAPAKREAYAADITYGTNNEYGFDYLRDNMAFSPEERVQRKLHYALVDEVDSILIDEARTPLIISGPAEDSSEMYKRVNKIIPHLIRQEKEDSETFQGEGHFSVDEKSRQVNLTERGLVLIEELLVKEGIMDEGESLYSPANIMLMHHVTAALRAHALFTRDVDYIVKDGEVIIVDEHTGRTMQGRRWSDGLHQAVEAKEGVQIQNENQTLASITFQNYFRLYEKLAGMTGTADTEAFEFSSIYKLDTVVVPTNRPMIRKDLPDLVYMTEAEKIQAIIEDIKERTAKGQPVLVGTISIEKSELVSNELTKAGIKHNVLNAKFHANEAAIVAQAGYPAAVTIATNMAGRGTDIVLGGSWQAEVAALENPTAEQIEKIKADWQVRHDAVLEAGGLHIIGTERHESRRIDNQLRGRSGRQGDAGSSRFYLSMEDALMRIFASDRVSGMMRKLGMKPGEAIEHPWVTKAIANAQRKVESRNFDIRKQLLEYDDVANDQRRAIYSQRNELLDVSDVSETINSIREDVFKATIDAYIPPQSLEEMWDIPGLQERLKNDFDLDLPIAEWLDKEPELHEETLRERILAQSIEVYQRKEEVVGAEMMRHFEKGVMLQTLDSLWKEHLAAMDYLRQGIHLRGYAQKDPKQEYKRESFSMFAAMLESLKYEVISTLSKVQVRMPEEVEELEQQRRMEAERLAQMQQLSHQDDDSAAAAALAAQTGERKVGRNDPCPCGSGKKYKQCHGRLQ

Row | Compound | Percent Effect [1] | Percent Effect [2] | Percent Effect [3] | Percent Effect [4] | Percent Effect (Trypanosoma cruzi) | Percent Effect [5] | Percent Effect [6] | Percent Effect (Homo sapiens) | Percent Effect [7] | Percent Effect [8] | Percent Effect [9]
1 | CC(O)CN1CCN(C(=O)c2cccn2Cc2ccncc2)CC1 (stereo unspecified) | -5.17% | 10.1% | 0.216% | 10.1% | 2.74% | 2.66% | -2.38% | 3.13% | 0.493% | 13.9% | -8.49%
2 | Cc1ccc2c(ccn2CCC(=O)O)c1 | -4.82% | 0% | 0.269% | -0.473% | 1.07% | -0.744% | -2.83% | 11.2% | 1.07% | 3.7% | 0.48%
3 | Cc1ccc(NC(=O)c2n[nH]c(-n3cnnc3)n2)cc1C | -5.16% | 9.33% | -5.75% | -2.63% | 4.32% | 21.6% | -10.7% | -2.17% | 8.47% | 10.3% | -18.6%
4 | CS(=O)(=O)NCCCNC(=O)c1cccnc1O | -3.07% | 0% | -3.83% | -4.12% | 1.76% | 1.25% | 16.6% | 6.15% | 7.92% | 8.54% | -4.62%
5 | N#Cc1cccc(S(=O)(=O)N2CCCCC2CCN2CCCC2=O)c1 (stereo unspecified) | -5.51% | -52% | -6.45% | 9.03% | 4.76% | 2% | 8.99% | -12.8% | 4.17% | 11.1% | -4.06%
6 | Cc1ccsc1CN(CCN(C)C)Cc1ccccn1 | -5.5% | 4.17% | -16.2% | 21.2% | 5.15% | 18.5% | 11.1% | -4.45% | 7.37% | 15.4% | -9.23%
7 | Cc1ccc(Nc2nccc(C3CN(CC(N)=O)C3)n2)nc1 | -6.39% | 20.3% | 2.38% | 3.4% | 7.12% | -5.8% | 17.2% | 10.7% | 8.6% | 24.7% | -14.1%
8 | Cc1nc(C)n(CC2CN(Cc3cccnc3)CCO2)n1 (stereo unspecified) | -3.52% | 21.1% | -7.06% | -5.07% | -2.33% | 2.52% | 6.85% | -13.4% | 9.36% | 23.5% | -5.32%
9 | Cc1nc2n(n1)CC(Nc1cc(C(F)(F)F)nc3ncnn13)CC2 (stereo unspecified) | -4.34% | 5.48% | 10.2% | -0.512% | 5.49% | -0.909% | 11.4% | -14.4% | 2.15% | 17.5% | -3.28%
10 | Cc1cnccc1N1CCCN(C(=O)CCCc2cn[nH]c2)CC1 | -2.89% | 11% | -5.34% | 18.3% | 3.92% | -1.36% | -1.06% | 4.4% | 1.07% | 7.5% | -3.49%
11 | COc1c(CNCCNC(=O)c2ccco2)c(C)nn1C | -4.26% | 2.7% | -4.46% | 0.652% | -1.39% | -0.185% | 4.31% | 11.3% | 3.96% | 11% | 0.206%

Reference: ChEMBL document CHEMBL3988442, “University of Dundee, Small-Polar-MMV Screening Library” (2021)
